Compound activity deposited in PubChem by National Center for Advancing Translational Sciences (NCATS).
Pf growth 96h: Primary qHTS for delayed death inhibitors of the malarial parasite plastid, 96 hour incubation; AID 504834, 2011; hit rate 6.9% among 320,000; Potency, µM (series often up to 28.7 µM), without a hit: at the highest dose activity change, negative = inhibition, most hits filed as inhibitors; P. falciparum luciferase reporter growth, 96 h; further: potency means the concentration at half of the fitted maximal effect; on the % scale 0 is the no-effect control and ±100 the full control effect
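Delayed-death screen, second-generation endpoint: infected erythrocytes, 2% hematocrit, 0.05% parasitemia final; 96 hours at 37 C, 5% CO2; luciferase detection reagent; luminescence decrease equals reduced growth.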
Pf growth 48h: Primary qHTS for delayed death inhibitors of the malarial parasite plastid, 48 hour incubation | hit rate 5.9% among 310,000 | Potency, µM (titrated, usually from 28.7 µM), inactives show top-dose activity change, negative = inhibition, actives largely listed as inhibitors | AID 504832, 2011 | P. falciparum luciferase growth in erythrocytes, 48 h; further: potency means the concentration at half of the fitted maximal effect; on the % scale 0 is the no-effect control and ±100 the full control effect
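Luciferase-expressing parasites in RBCs, 2% Hct / 0.1% parasitemia final; RPMI 1640 + 0.5% Albumax; 37 C, 5% CO2, one generation; luminescence read-out, lower signal = inhibition.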
CHX counter: Cycloheximide Counterscreen for Small Molecule Inhibitors of Shiga Toxin; cell reporter, cycloheximide protein synthesis inhibition counterscreen; max response, %; hit rate 12% among 300,000; AID 2314, 2010; in the data active means max response mostly above about 13%, no sharp cut-off; inactive means mostly below about 14%; further: read at 38.3 µM for the half of the compounds with a filed dose; 0% is about no effect
Shiga toxin inh: A qHTS for Small Molecule Inhibitors of Shiga Toxin | Vero cells, Shiga toxin protein synthesis inhibition reporter | inhibition, % at 38.7 µM | hit rate 9.2% among 290,000; in the data active means inhibition mostly above about 28%, no sharp cut-off; inactive means mostly below about 43%; further: 0% is about no effect
HCMV antiviral: qHTS Assay for inhibitors of the human cytomegalovirus (HCMV) | HFF cells, HCMV-luciferase reporter, 72 h; hits give low values | activity change, negative = inhibition, % at 57.5 µM | hit rate 4.5% among 410,000 | AID 1259415, 2018; in the data active means activity change below about -60%; inconclusive means no clear call, values can overlap the other calls; inactive means above about -39%; further: on the % scale 0 is the no-effect control and ±100 the full control effect
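Inhibition of viral replication was scored as loss of reporter luminescence in HFFs infected with HCMV-luciferase (MOI 1 PFU/cell) for 72 h; compounds tested at 2 doses, normalized to buffer and Salinomycin controls.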
Active calls of the source: *; ? = inconclusive; . = not tested or not shown; [ ] = remark or other dose. An excerpt weighted towards active compounds, which were near 20% of everything screened. Unless noted, the call rests on the fitted dose curve; in most records, active means well fitted inhibition curve with a large enough effect; inconclusive means small, poorly fitted or top-dose-only effect, or another doubt; inactive means no such curve, though single readings can be large or run the other way.

SMILES | Pf growth 96h | Pf growth 48h | CHX counter | Shiga toxin inh | HCMV antiviral
CCOc1ccc(S(=O)(=O)N(C)c2ccc(OCC(=O)Nc3nccs3)cc2)cc1 | ? | 1.85µM* | 5.9 | 11.7 | 11.3
COc1ccc(C)cc1NC(=O)c1ccc2nc(Cc3ccccc3)oc2c1 | . | . | . | . | -22.5
c1ccc(CSc2nnc(-c3ccncc3)o2)cc1 | -0.2% | 95.4% | 34.9* | 84.9* | -73.1*
Cc1ccc2nc(-c3ccc(NC(=O)c4ccco4)cc3)[nH]c2c1 | . | ? | 38.6* | 75.2* | -7.3
CC1=C(C(=O)NCc2cccc(F)c2)C2(CCCCC2)OC1=O | . | . | . | . | -7.4
Cc1ccc2sc(-c3ccc(NC(=O)CCN4C(=O)c5ccccc5C4=O)cc3)nc2c1 | 9.28µM* | 136.8% | 50.4* | 84.6* | -26.2
CN(CC(=O)Nc1ccc(F)cc1)C(=O)c1ccc(-c2ccc(F)cc2)o1 | . | . | . | . | -15.8
CC(C)(C)C1CCC(=O)N(CCSc2ccccc2)CC1 (centres undefined) | 8.4% | 260.1% | 32.2* | 61.8* | -15.7
COc1ccccc1N1CCN(C(=O)CCc2nnc3ccc(N4CCOCC4)nn23)CC1 | ? | 2.4% | 1.5 | -2.5 | -39.3
CC(=O)c1cccc(NC(=O)Cn2c(SCC(=O)Nc3ccc(F)cc3)nc3ccccc32)c1 | . | . | . | . | 13.8
COc1ccc(-c2cc(NC=O)c3ncc(-c4cccc(C(F)(F)F)c4)n3c2)cc1OC | . | . | . | . | -26.4
CCOCC(=O)Nc1ccc(S(=O)(=O)Nc2nccs2)cc1 | 11.7µM* | -4.5% | -1.5 | -9.7 | 42.2
O=C(Nc1nccs1)c1cccc(NC(=O)c2ccco2)c1 | 3.1% | 9.6% | 8.3 | 6.0 | -4.8
COc1cc(Nc2cc(C)nc3ncnn23)cc(OC)c1 | 10.4% | 8.28µM* | -2.0 | 8.5 | 68.5
COc1ccc(OC)c(-c2csc(N(C)C(=O)c3ccco3)n2)c1 | ? | 17.1% | 1.2 | . | -30.7
COc1ccc2c(c1)[C@@H](NS(C)(=O)=O)[C@H](C)[C@@H](c1ccccc1)N2C(=O)Nc1ccc(C(F)(F)F)cc1 | . | . | . | . | -25.0
COCCNC(=O)C1(S(=O)(=O)c2ccccc2)CC=CC1 | 37.6% | 38.5% | 12.8* | 25.3 | 35.9
CC(C)(C)c1ccc(C(=O)NC(=S)N2CCCC2)cc1 | 4.9% | ? | 32.3* | 28.3 | 61.3
O=c1c2ccccc2nc(/C=C/c2ccc([N+](=O)[O-])o2)n1-c1ccc(O)cc1 | ? | 9.28µM* | 14.5 | 21.2 | -100.5*
CN1C(=O)c2ccccc2Sc2ccc(NC(=O)Cc3c(F)cccc3Cl)cc21 | . | . | . | . | -81.9*
CC(=O)Nc1ccc(S(=O)(=O)N[C@H](C(=O)O)C(C)C)cc1 | -29.4% | 3.9% | -1.4 | 2.4 | 0.1
O=C(CN1C(=O)NC(Cc2ccccc2)C1=O)Nc1ccc(F)c(F)c1F (centres undefined) | 5.6% | -17.2% | . | . | -4.0
Cc1ccc(S(=O)(=O)N(CC(=O)N2CCCC2)C2CCCCC2)cc1 | 11.7µM* | ? | -2.8 | -1.2 | 6.9
COCCCNC(NC(=O)c1ccc(Br)cc1)C(Cl)(Cl)Cl (centres undefined) | 36.5% | 2.8% | -3.5 | -12.4 | -65.7*
COc1ccc(S(=O)(=O)N(C)C[C@H]2Oc3c(NC(=O)C4CC4)cccc3C(=O)N([C@H](C)CO)C[C@@H]2C)cc1 | . | . | . | . | 9.9
SMILES | Pf growth 96h | Pf growth 48h | CHX counter | Shiga toxin inh | HCMV antiviral
O=C(CC[C@H]1O[C@@H](n2cnc3c(NC(=O)c4ccccc4)ncnc32)[C@H](O)[C@@H]1O)NCc1ccccn1 | . | . | . | . | 1.2
Cc1c(CN2CCc3c([nH]c4ccccc34)C2CC(C)C)cnn1C (centres undefined) | 0.0% | -27.8% | -2.8 | -6.3 | -5.3
O=C1OC(c2ccccc2)=C/C1=C/N1CCCCC1 | -16.3% | 140.0% | 38.5* | 125.8* | 23.1
CCN(CC)C(=O)C1=C(C)N(Cc2ccc(OC)cc2)C(=O)C(CC(=O)NCc2cccs2)C1 (centres undefined) | . | . | . | . | -9.0
Cc1cnc(C(=O)OCC(=O)N(Cc2ccccc2)C(C)(C)C)cn1 | . | . | . | . | 13.6
O=C(/C=C/c1ccco1)Nc1ccccc1N1CCCC1 | ? | 23.7%[5.75 µM] | 11.9* | 40.5 | -26.6
CC(C)(CNc1ccc(S(=O)(=O)C(F)(F)F)cc1[N+](=O)[O-])N1CCOCC1 | ? | ? | 35.4* | 30.6* | 10.9
CC(C)n1cc(/C=C2\NC(=O)N(c3cccc(Cl)c3)C2=O)c2ccccc21 | ? | . | 8.5 | -11.7 | 10.1
O=C(c1ccc(Cl)cc1)C(CN1CCCC1)c1ccccc1 (centres undefined) | -21.7% | -10.9% | -9.1 | 2.7 | -101.0*
CCOC(=O)c1ccccc1Nc1cc(C)nc2nc(-c3ccco3)nn12 | . | . | 17.9 | 43.6 | 44.0
COc1ccc(C2C=C3CNS(=O)(=O)C3CC2OC(=O)c2ccc(C(F)(F)F)cc2)cc1 (centres undefined) | . | . | -10.5 | -11.5 | .
COc1ccc(/C=C\C(=O)Oc2cccc(/C=N/NC(=O)Cc3ccc(OC)c(OC)c3)c2)cc1 | ? | ? | 65.1* | 45.8* | -29.8
COc1cccc(C(C)(O)c2nc(-c3cccs3)cs2)c1 (centres undefined) | . | . | . | . | -79.2*
COc1ccc(C(=O)Nc2ccc(S(=O)(=O)NCc3ccco3)cc2)cc1OC | -17.2% | -12.4% | -1.6 | 14.5 | 13.0
O=C(Nc1ccc(Cl)cc1)Nc1ccc(Br)cn1 | ? | . | 9.1 | 22.3 | -26.0
Cc1ccc(S(=O)(=O)Nc2cc(C(F)(F)F)ccc2N2CCOCC2)cc1 | 13.1µM* | ? | -5.7 | 15.8 | -25.2
COc1ccc(OCCCC(=O)N2CCN(S(=O)(=O)c3cccc(F)c3)CC2)cc1 | ? | ? | . | . | -34.4
COc1ccc2c(c1)CCc1c(C(=O)Nc3cc(C)n(Cc4ccc(Cl)cc4)n3)noc1-2 | ? | -19.2% | -2.3 | -11.7 | -63.6*
Cc1oc(-c2ccc3c(c2)OCCO3)cc1C(=O)NC(CCC(=O)O)C(=O)O (centres undefined) | 45.5% | 39.5% | 26.8* | 58.8 | 52.5
COc1cc(OC)cc(C(=O)Nc2nnc3n2CCS3)c1 | . | . | . | . | -15.0
O=C(N/N=C/c1ccncc1)c1ccccn1 | ? | 63.7% | 34.5* | 72.2* | .
COc1cc(OC)c(NC(=O)C2CCN(S(=O)(=O)c3c(C)noc3/C=C/c3c(C)cc(C)cc3C)CC2)cc1Cl | . | . | . | . | 17.1
Cc1cccc(C)c1NC(=O)CNC(=O)C12CC3CC(CC(O)(C3)C1)C2 | 9.0% | 7.0% | . | . | -73.1*
C[C@@H]1CNC(=O)c2c(C(=O)Nc3ccc(CNC(=O)OC(C)(C)C)cc3)ncn21 | . | . | . | . | -65.5*
CCOc1ccccc1/C=N/NC(=O)c1cccc(S(=O)(=O)N(CC)CC)c1 | 6.9% | -16.3% | -1.9 | -3.1 | 10.7
CC(C)(O)C#Cc1ccc(C(=O)N2CCN(c3ccc(F)cc3)CC2)cc1 | ? | 11.5% | 10.3 | 19.6 | -38.5
FC(F)(F)c1cc(CCN2C(=S)NC[C@@H]2Cc2ccccc2)cc(C(F)(F)F)c1 | ? | ? | -1.8 | -10.4 | -22.7
